Source: article PMC12136788
Where a chain is given by its changes, count along the chain named. Whole data set: some 24,000 sequences, median “enrichment r” near 0.99, cut for the highest 2% near 3.7. Shown is part of a subset that was picked to be rich in the highest values.

T1: UNK ZnF1-3 (human, UniProt Q9C0B0 31-174)
T1 sequence: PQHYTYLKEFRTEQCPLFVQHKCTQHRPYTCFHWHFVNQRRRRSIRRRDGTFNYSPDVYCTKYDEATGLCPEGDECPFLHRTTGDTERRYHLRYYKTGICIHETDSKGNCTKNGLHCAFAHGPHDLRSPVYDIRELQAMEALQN

B1: chr20:21346065:21346066:+_ENSG00000088930_ENST00000377191|hu_hu|FALSE|FALSE (ssRNA)
RNA: GGGAGUUCUACAGUCCGACGAUCUCCUGGAAGCAUUACAGCUUUAAAAAUGUAAUCUUCAGCAAACUGUGGGUCUUUAAAAUUAAUACUGACUACAGUGUUCUGUGUCAGAUCCCUUAACAUAGGAACAGGAGAACAUACUAUCAACAGAGGAUUGAGCAUCA
B2: chr2:114709107:114709108:+_ENSG00000115091_ENST00000536059|hu_mus|FALSE|FALSE (ssRNA)
RNA: GGGAGUUCUACAGUCCGACGAUCAGAGAGGACAAUGUUCUUGUAGAGAGGACGCCGGACAUCAAUGGGGCAAUUCUGAAUGACUUCAUCUACAACUUCUGAGAUAGGUUGUGUAAAAUCUGGAUUAGCAAACUCUGGAUGGAACAACAGAGGAUUGAGCAUCA
B3: chr5:141234466:141234467:-_ENSMUSG00000000149_ENSMUST00000000153|mus_mus|motif|central (ssRNA)
RNA: GGGAGUUCUACAGUCCGACGAUCAGGACAAUAGUCAAGGGUAACAGUGAAAUUAAAAUUAAAAAAAAAAAUACAAACGCCGGAGGUCUGGGAGAAACCUGACUACAAUCUACGUGGAGAAACUUGUAAAUGACUCCAGCCUGGCAACAGAGGAUUGAGCAUCA
B4: chr1:220276048:220276049:+_ENSG00000067704_ENST00000302637|hu_hu|hu_hu_hu_mus_True|48_78 (ssRNA)
RNA: GGGAGUUCUACAGUCCGACGAUCGCAAAUUGCCUGGUUGGCGGGAAUUGUCCAAGGUUGUGUGGUCCAAACUAAAACGCUAACAGGAGAUGAACCAUCUGUAAGAGACUCCAACUUCGGAGGAGGUCUCAGGAGGGGGAAUCUCAACAGAGGAUUGAGCAUCA
B5: chr1:220276048:220276049:+_ENSG00000067704_ENST00000302637|hu_hu|hu_hu_hu_mus_True|1_38 (ssRNA)
RNA: B4 RNA with U57C, U60G, A87G, A93G, C94G, G100A, G138A, C142U
B6: chr1:220276048:220276049:+_ENSG00000067704_ENST00000302637|hu_hu|hu_hu_hu_mus_True|8_28 (ssRNA)
RNA: GGGAGUUCUACAGUCCGACGAUCGCAAAUUGCCUGGUUGGCGGGAAUUGUCCAAGGCUGGGUGGUCCAAACUAAAACGCUAACAGGGGAUGAGGCAUCUGUAAGAGAUGCCAAUUUCGGAGGAGGUUUUAAGAGAGGGAAUCUCAACAGAGGAUUGAGCAUCA
B7: chr1:220276048:220276049:+_ENSG00000067704_ENST00000302637|hu_hu|hu_hu_hu_mus_True|8_58 (ssRNA)
RNA: B6 RNA with C77U, G78A, U108C, G109U, U114C
B8: chr5:141234466:141234467:-_ENSMUSG00000000149_ENSMUST00000000153|mus_mus|FALSE|FALSE (ssRNA)
RNA: B3 RNA with G81U, G82A
B9: chr1:59924863:59924864:+_ENSMUSG00000067336_ENSMUST00000087435|mus_hu|FALSE|FALSE (ssRNA)
RNA: GGGAGUUCUACAGUCCGACGAUCGCUGCCAAAUUUUAGCCGGGGCUCUUUUGUUGAAUUUUUGGUGUUCAAAGGCAAACUAGUAGGUCUCUUGGGAAGGUUCUGCUGCUUGGGGAGAGGAUAGAUCUGAGUAGGCAGAACAUCCAACAGAGGAUUGAGCAUCA
B10: chr17:13115065:13115066:+_ENSMUSG00000068039_ENSMUST00000151287|mus_hu|motif|central (ssRNA)
RNA: GGGAGUUCUACAGUCCGACGAUCAAUAGUUGCUCCAGAAGCUUUGGCAAUGCGUUUAAGGUCCCUUUUUAAAACUCUUCGGACUGCCAUAGCACCAGCCUCCACAAAAUACUUCAGACACAUAUCAUCAAUUCCACCAGUGGUCAACAGAGGAUUGAGCAUCA
B11: chr7:112906983:112906984:-_ENSMUSG00000036862_ENSMUST00000078482|mus_mus|FALSE|FALSE (ssRNA)
RNA: GGGAGUUCUACAGUCCGACGAUCUGGGGAGAUAACUGGAGUCCCUGGUGGUGCAUUUUCACGGAGCACAGCCUCACUACUAGUUCUGGGAAAGCGGGGUCCACGCUCAGGCUCUCCCUGUAUUCCAACAACGACCACACCAGUCAACAGAGGAUUGAGCAUCA
B12: chr12:48362563:48362564:+_ENSG00000134291_ENST00000256686|hu_hu|hu_hu_hu_mus_False|18_58 (ssRNA)
RNA: GGGAGUUCUACAGUCCGACGAUCUCCGUCAAGCCCUUCGAUAGACCCUUGCGGGGGAAACUGUAAUCACUUUGUAUUUCUAAAAAAAAGAAACGCCAAAAACUUUCCAAAAAGCGGUUCAAAAAGCAGGCGGGAGGGGGAGGUCAACAGAGGAUUGAGCAUCA
B13: chr4:140556289:140556290:+_ENSMUSG00000036622_ENSMUST00000037055|mus_mus|mus_mus_mus_hu_False|18_68 (ssRNA)
RNA: GGGAGUUCUACAGUCCGACGAUCGAUGGAGCUCACCAGGCCCCCUUUUGCCGUGCAGAACCCUGUGCGAGUCACCACUGCCAGGACGUGCGGUCCCACAUAGGCCCGGGCCUGCAAAAUGAGGGUGCCGCAGAAGAGUGUGUGCAACAGAGGAUUGAGCAUCA
B14: chr2:176857141:176857142:-_ENSG00000144320_ENST00000272748|hu_hu|motif|central (ssRNA)
RNA: GGGAGUUCUACAGUCCGACGAUCUUUUUGUAAUCUCUGAUUUUUUUCCCUAAAUUCUUCCAAUGCUUGAAUUUCCUUAUCGGUACUUUCUAGAACUUCUACAGUUGAAGGUUUUGUCCUCCAUCGAGAAAAUAAUCCACCCAUCAACAGAGGAUUGAGCAUCA
B15: chr4:144461564:144461565:+_ENSG00000153147_ENST00000283131|hu_hu|motif|central (ssRNA)
RNA: GGGAGUUCUACAGUCCGACGAUCCCUCCCUUGUUGAAUGACUAUUGAAUCCAGUCUGAGUUUCAUCUCAGCACGUUCGGCGGUUCUUUCUUCUACAGUGUUAUCAGUUAUAAAGCGGAACACUCUGACUGUCUUAGUCUGCCCCAACAGAGGAUUGAGCAUCA
B16: chr12:493273:493274:-_ENSG00000073614_ENST00000399788|hu_mus|hu_hu_hu_mus_False|28_108 (ssRNA)
RNA: GGGAGUUCUACAGUCCGACGAUCUUUUCUCUCUACCACAGGGAUCUUCAAUGUAGAUCCUUGAAGUUCCCAAAAUUUUGCCAGUUGAUCCAAGAAGUCCAAUCUUACUCUGGUCAUUGCCUCAAGUUCAUUCAGGCGCUGGACCAACAGAGGAUUGAGCAUCA

What follows are binders tested against T1, UNK ZnF1-3 (assay: nsRBNS (natural sequence RNA bind-n-seq); RBNS binding buffer (assumed for nsRBNS): 25 mM Tris pH 7.5, 150 mM KCl, 3 mM MgCl2, 0.01% Triton X-100, 500 ug/ml BSA, 20 U/ml SUPERase-In, 4 C; UNK is unkempt and MSI1 is Musashi-1; names of the RNAs are library labels; protein concentration not given here; high values mean tight binding).

Point of comparison: B14, binding signal 0.655 enrichment R. Against it:
- B1 — higher, 1.24 enrichment R
- B2 — higher, 1.28 enrichment R
- B3 — higher, 11.3 enrichment R
- B4 — higher, 1.31 enrichment R
- B5 — higher, 3.48 enrichment R
- B6 — higher, 2.55 enrichment R
- B7 — higher, 3.69 enrichment R
- B8 — higher, 14.8 enrichment R
- B9 — higher, 1.44 enrichment R
- B10 — higher, 1.25 enrichment R
- B11 — higher, 0.989 enrichment R
- B12 — higher, 1.93 enrichment R
- B13 — higher, 0.954 enrichment R
- B15 — higher, 0.923 enrichment R
- B16 — higher, 0.902 enrichment R
